Common to all, as to details: mESC; 2uM; 72 h treatment, harvest day 5
Compound in one assay: O=C1Cc2c([nH]c3ccc(Br)cc23)-c2ccccc2N1 [Kenpaullone]
In words: fraction of microhomology deletions among edited reads; higher = more MH deletions.

Compound in a further assay: O=c1c(-c2ccc(O)cc2)coc2cc(O)cc(O)c12 [Genistein]
Described as above.

Compound in assay [1]: O=c1cc(N2CCOCC2)oc2c(-c3ccc4c(c3)OCCO4)csc12
Described as above.

Compound in a further assay: S=c1[nH]cnc2nc[nH]c12 [Mercaptopurine (6-MP)]
The assay is described as above.

Compound in assay [2]: S=c1nc[nH]c2nc[nH]c12 [6-Mercaptopurine (6-MP) Monohydrate]
The assay is described as above.

Compound in assay [3]: CC(=O)O/N=C1\C(=O)N(Cc2cc(Cl)ccc2Cl)c2ccc(Cl)cc21
In words: fraction of 1-bp insertions among edited reads; higher = more 1-bp insertion outcomes.

Compound in assay [4]: CC(C)(C#N)c1ccc(N2C(=O)OCc3cnc4ccc(-c5cnc6ccccc6c5)cc4c32)cc1
Described as above.

Compound in assay [5]: CCCCOc1c(C(=O)c2c(F)cc(C)cc2F)c[nH]c2nncc1-2
The description is as above.

Compound in assay [6]: CCN1CCN(CC(=O)Nc2ccc(-c3cccc4c(=O)cc(N5CCOCC5)oc34)c3sc4ccccc4c23)CC1
Described as above.

Compound in assay [7]: CCc1c2c(nc3ccc(OC(=O)N4CCC(N5CCCCC5)CC4)cc13)-c1cc3c(c(=O)n1C2)COC(=O)[C@]3(O)CC [Irinotecan HCl Trihydrate]
The assay is described as above.

Compound in assay [8]: CCn1c(=O)c(-c2ccc(Cl)cc2Cl)cc2cnc(Nc3ccc(N4CCNCC4)c(F)c3)nc21
The assay is described as above.

Compound in assay [9]: CNc1ccc([N+](=O)[O-])c(Nc2ccc3[nH]ncc3c2)n1
The assay is described as above.

Compound in another assay: CO[C@H]1/C=C/O[C@@]2(C)Oc3c(C)c(O)c4c(O)c(c(/C=N/N5CCN(C6CCCC6)CC5)c(O)c4c3C2=O)NC(=O)/C(C)=C\C=C\[C@H](C)[C@H](O)[C@@H](C)[C@@H](O)[C@@H](C)[C@H](OC(C)=O)[C@@H]1C [Rifapentine]
The assay is described as above.

Compound in assay [10]: COc1ccccc1-c1cc(Nc2cccc(CS(N)(=O)=O)c2)ncn1
The description is as above.

Compound in assay [11]: C[C@@H]1CN(CC(=O)Nc2ccc3c(c2)Cc2cccc(-c4cc(=O)cc(N5CCOCC5)o4)c2S3)C[C@H](C)O1
The assay is described as above.

Compound in assay [12]: Cc1cc(C)nc(SCC(=O)Nc2ncc(Cc3cccc4ccccc34)s2)n1
The assay is described as above.

Compound in assay [13]: Cc1ccc(C(=O)NCCCCCC(=O)Nc2ccccc2N)cc1
The assay is described as above.

Compound in assay [14]: Cc1cccc(CC(=O)N2CCc3c2ccc(-c2cn(C)c4ncnc(N)c24)c3F)n1
The description is as above.

Compound in assay [15]: NC(=O)c1ccc2nc(-c3ccc(Oc4ccc(Cl)cc4)cc3)[nH]c2c1 [Chk 2 inhibitor II (BML-277)]
The assay is described as above.

Compound in another assay: Nc1cc(F)ccc1NC(=O)c1ccc(CNC(=O)/C=C/c2cccnc2)cc1 [Tucidinostat (Chidamide)]
The assay is described as above.

On to “7.0 (DMSO control at this site: 1-bp insertion 0.128, MH deletion 0.374, edited 0.098) TACTCAACCGAGACCTACGCGAACCGAAATCGTATGCCGGTGCGCAAGCAGGGCTGGCGTC”, for which the “fraction of microhomology deletions among edited reads” value is 0.436 with Kenpaullone; 0.476 in the assay with Genistein; 0.43 in [1]; 0.401 with Mercaptopurine (6-MP); 0.367 in [2]. Further, the “fraction of 1-bp insertions among edited reads” value in assay [3] was found to be 0.105; in [4], 0.131; in assay [5], 0.164; in assay [6], 0.113; in assay [7], 0.105; in assay [8], 0.111. The “fraction of 1-bp insertions among edited reads” value in assay [9] turned out to be 0.166; with Rifapentine, 0.135; in [10] it was 0.154; in assay [11] it was 0.226; in assay [12], 0.137; in assay [13], 0.144. Moreover, the “fraction of 1-bp insertions among edited reads” value is 0.141 in [14], 0.131 in assay [15] and 0.174 with Tucidinostat (Chidamide).
As to “2.0 (DMSO control at this site: 1-bp insertion 0.364, MH deletion 0.356, edited 0.125) GGTGCCCCCGAGACCTACGCGAACCGAAATCGATGTCCGGTGCGCAAGCAGGGCTGGCGTC”, the “fraction of microhomology deletions among edited reads” value came out at 0.29 with Kenpaullone; 0.4 in the assay with Genistein; 0.419 in [1]; 0.33 with Mercaptopurine (6-MP); 0.321 in assay [2]. The “fraction of 1-bp insertions among edited reads” value in assay [3] came out at 0.325; in assay [4], 0.381; in assay [5], 0.379; in assay [6], 0.106; in [7] it was 0.355; in [8] it was 0.368. Also, the “fraction of 1-bp insertions among edited reads” value in assay [9] was determined as 0.43; with Rifapentine it was 0.334; in assay [10] it was 0.457; in assay [11], 0.745; in assay [12], 0.397; in assay [13], 0.451. The “fraction of 1-bp insertions among edited reads” value in assay [14] was 0.471; in assay [15], 0.378; in the assay with Tucidinostat (Chidamide) it was 0.433.
Regarding “21.0 CGATTGAGAGTCAAACGGGCCAGAAAACTCCGGGAACGGGCCAGAAAACTCCGGGGCATGG”, the “fraction of microhomology deletions among edited reads” value with Kenpaullone was 0.17; with Genistein it was 0.202; in assay [1], 0.158; with Mercaptopurine (6-MP), 0.16; in assay [2], 0.165. Besides, the “fraction of 1-bp insertions among edited reads” value in assay [3] was determined as 0.0304; in assay [4] it was 0.021; in [5], 0.0327; in assay [6] it was 0.0195; in assay [7], 0.0253; in assay [9], 0.026. In addition, the “fraction of 1-bp insertions among edited reads” value came out at 0.0143 in the assay with Rifapentine; 0.0287 in [10]; 0.0355 in assay [11]; 0.0108 in assay [12]; 0.0393 in [13]; 0.0251 in [15]. In the assay with Tucidinostat (Chidamide), the “fraction of 1-bp insertions among edited reads” value was found to be 0.0194.
With “43.0 (DMSO control at this site: 1-bp insertion 0.134, MH deletion 0.714, edited 0.104) AGTTTAACTTACTCCGGCCAAAAAAGAACTGCACCTCTGGAGCGGGTTAGTGGTGGTGGTA”, the “fraction of microhomology deletions among edited reads” value with Kenpaullone worked out at 0.658; with Genistein, 0.671; in [1] it was 0.688; with Mercaptopurine (6-MP), 0.614; in assay [2], 0.592. Moreover, the “fraction of 1-bp insertions among edited reads” value amounted to 0.0687 in assay [3]; 0.0941 in assay [4]; 0.0843 in assay [5]; 0.0439 in [6]; 0.113 in assay [7]; 0.0588 in assay [8]. Moreover, the “fraction of 1-bp insertions among edited reads” value was 0.0932 in assay [9]; 0.0993 with Rifapentine; 0.101 in assay [10]; 0.118 in assay [11]; 0.0918 in [12]; 0.0831 in [13]. In addition, the “fraction of 1-bp insertions among edited reads” value in [14] was 0.0629; in [15] it was 0.1; in the assay with Tucidinostat (Chidamide), 0.0828.

These data come from the supplement of paper PMC8387472.
